We go through six molecules from PubChem BioAssay (NCATS).

In assay [1] the target is Lysosomal acid glucosylceramidase (Homo sapiens) (UniProt P04062). Briefly: Glucocerebrosidase-p2 (AID 348; in the data active = potency below about 10 µM; also: potency is read from the fitted curve at half-maximal effect). The settings on record: purified GBA, blue fluorogenic substrate, 40 min. The method in brief:
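Compounds titrated from 0.6 nM upwards against 0.2 nM enzyme in pH 5.9 citric acid/KH2PO4, taurocholate, tween-20; blue fluorogenic substrate 80 uM, 40 min room temperature, stopped and read Ex 365/Em 440 for AC50.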

Assay [2] in a line: AP1 Signaling Pathway (AID 357; active = well fitted curve in either direction with a large enough effect, not every such curve was filed as active; also: % is scaled to controls: 0 for no effect and ±100 for the full control effect). The note with it: ME-180 AP-1-bla reporter, EGF-induced, beta-lactamase ratio, 5 h; at 7.69 µM (top of the series) unless noted. The method in brief: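 In this screen, ME-180 cells in Opti-MEM with 0.5% dialyzed FBS received EC50 EGF and compound titrations for 5 h. AP-1 reporter beta-lactamase was detected via CCF4 ratio, giving AC50 for positive and negative modulators.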

The nature of assay [3]: NFAT Signaling Pathway (AID 444; active = well fitted curve in either direction with a large enough effect, not every such curve was filed as active;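 also: carbachol stimulus at about its EC50 of 1 µM final; % is scaled to controls: 0 for no effect and ±100 for the full control effect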). The note with it: Jurkat NFAT-bla M1, carbachol, beta-lactamase ratio, 5 h; at 7.69 µM (top of the series) unless noted. The method in brief:
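Read-out: CCF4 FRET ratio (460 nm/530 nm) after 1 h RT dye loading, used for %activity and AC50 from titration series. Cells: Jurkat NFAT-β-lactamase/M1 line, treated with compound plus 1 uM carbachol for 5 h, 37 °C.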

Assay [4] in a line: Stat Signaling Pathway (AID 446; active = well fitted curve in either direction with a large enough effect, not every such curve was filed as active;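 also: ME-180 cervical cancer cells given 40 pM IL-6 alongside compound; SIE-controlled beta-lactamase reporter measured as 460/530 nm FRET emission ratio; % is scaled to controls: 0 for no effect and ±100 for the full control effect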). The note with it: ME-180 (cervical carcinoma) SIE beta-lactamase reporter, IL-6 stimulated, 5 h; at 7.69 µM (top of the series) unless noted. A digest of the protocol:
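IL-6/STAT signaling read in ME-180 cells via an SIE beta-lactamase reporter. Stimulus was 40 pM IL-6 (its AC50) for 5 hrs, so both activation and inhibition register.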

Assay [5] addresses Glucocorticoid receptor (Homo sapiens) (UniProt P04150). As to the kind of experiment: GR-GFP Redistribution (AID 450;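 active = compounds whose dose series gives a full or clear partial fitted curve of increased nuclear translocation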; also: potency is read from the fitted curve at half-maximal effect). The settings on record: U2OS GR-GFP nuclear translocation, laser cytometry, 2 h.
Assay [6] shares this target. Briefly: GR-EFC Redistribution (AID 451; calls by dose curve; also: potency is read from the fitted curve at half-maximal effect). The note with it: CHO-K1 GR-EFC translocation, beta-gal luminescence, 2 h. A digest of the protocol:
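Translocation of GR-ED fusion to nuclear EA restores b-gal, read by luminescence after 1 h room-temperature detection. Engineered CHO-K1 biosensor cells, 1,000/well, exposed 2 h at 37 C to titrations up to 46 uM final.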

In assay [7] the target is Mitogen-activated protein kinase 10 (Mus musculus) (UniProt Q61831). Briefly: JNK3 AlphaScreen Assay (AID 530; active = well fitted curve in either direction with a large enough effect, not every such curve was filed as active;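 also: kinase came from lysate of stimulated human HepG2 cells; signal reports phosphorylation of biotinylated GST-cJun 1-79 at Ser73 with 10 µM ATP; % is scaled to controls: 0 for no effect and ±100 for the full control effect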). The settings on record: JNK3 lysate, c-Jun phosphorylation; series mostly up to 57.1 µM. The method in brief:
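Compound titrations were preincubated 15 minutes at room temperature with substrate, antibody and pre-activated JNK3-containing HepG2 lysate. Reactions were started with 10 uM ATP and stopped with EDTA-containing bead buffer for AlphaScreen detection.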
A general note: In Alpha technology, singlet oxygen from a donor bead excites a nearby acceptor bead.

The target of assay [8] is 3',5'-cyclic-AMP phosphodiesterase 4B (Homo sapiens) (UniProt Q07343). Briefly: qHTS Assay for Inhibitors of PDE-IV (AID 607; active = well fitted activation curve with a large enough effect in the main read-out, with a control signal flat, not every such curve was filed as active; also: % of control where 0% means no effect). The settings on record: HEK293 ACTOne CNG channel cells, membrane potential fluorescence; series mostly up to 22.9 µM. The method in brief:
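Live HEK293 cells with a modified cyclic nucleotide-gated (CNG) channel report intracellular cAMP via membrane-potential dye fluorescence (ex 535/em 590 nm). Endogenous PDE-IV was targeted. Compounds were tested at up to 22.9 uM final; RO 20-1724 100 uM served as control.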
On the technique in general: qHTS replaces the single test concentration by a dilution series.

The target of assay [9] is Dual specificity protein kinase CLK4 (Homo sapiens) (UniProt Q9HAZ1). Briefly: qHTS Assay for Inhibitors of CDC-like Kinase 4 (Kinase-Glo Assay) (AID 1770). Also: nearly all actives have a fitted effect of over 65% in size. Also: potency is read from the fitted curve at half-maximal effect. The settings on record: recombinant Clk4, Kinase-Glo ATP depletion luminescence; series mostly up to 66.7 µM. The method in brief:
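25 nM Clk4 with 100 uM RS repeat peptide and 1 uM ATP (final) in Tris pH7.5, 10 mM MgCl2, 4.5 h at room temperature. Remaining ATP measured by Kinase-Glo luciferase luminescence.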

The target is the same in assay [10]. Briefly: qHTS Assay for Inhibitors of CDC-like Kinase 4 (ADP-Glo Assay) (AID 1771). Also: nearly all actives have a fitted effect of over 70% in size. Also: potency is read from the fitted curve at half-maximal effect. The settings on record: recombinant CLK4, ADP-Glo luminescence; series mostly up to 80 µM. The method in brief:
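25 nM Clk4 with 100 uM RS repeat peptide and 1 uM ATP (final) in buffer with 2 mM MgCl2, 0.5 mM EGTA, 2.5 mM DTT, 0.01% Triton X-100; 1 h at room temperature; ADP-Glo luminescence for ADP formed.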

Assay [11] shares this target. As to the kind of experiment: qHTS Assay for Inhibitors of CDC-like Kinase 4 (ADP-FP Assay) (AID 1795). Also: nearly all actives have a fitted effect of over 60% in size. Also: potency is read from the fitted curve at half-maximal effect. The note with it: Transcreener ADP fluorescence polarization; series mostly up to 50 µM. A digest of the protocol:
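Recombinant Clk4 (6.25 nM) phosphorylated 100 uM RS repeat peptide with 1 uM ATP in 25 mM Tris pH 7.5, 10 mM MgCl2, 0.5 mM EGTA, 2.5 mM DTT, 0.01% Triton X-100 for 1 h. ADP was detected by Transcreener ADP2 competitive fluorescence polarization after 30 min at room temperature.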

The target in assay [12] is Ubiquitin carboxyl-terminal hydrolase 1 (Homo sapiens) (UniProt O94782). As to the kind of experiment: Inhibitors of USP1/UAF1: Pilot qHTS (AID 504865). Also: nearly all actives have a fitted effect of over 35% in size. Also: potency is read from the fitted curve at half-maximal effect. The settings on record: purified USP1/UAF1, Ub-rhodamine cleavage fluorescence; series mostly up to 54.9 µM. The method in brief:
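USP1/UAF1 complex at 1 nM preincubated 15 min at room temperature with compound, then Ub-Rho substrate added at 150 nM final. Fluorescence (480/540 nm) read kinetically in 50 mM HEPES pH 7.8, 0.5 mM EDTA, 1 mM TCEP, 0.1 mg/ml BSA, 0.01% Tween-20.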

The nature of assay [13]: Primary qHTS for small molecule stabilizers of the endoplasmic reticulum resident proteome: Secreted ER Calcium Modulated Protein (SERCaMP) assay (AID 1508630). Also: % is scaled to controls: 0 for no effect and ±100 for the full control effect. The settings on record: SH-SY5Y GLuc-SERCaMP (Gaussia luciferase released on ER calcium loss) secretion, thapsigargin, luminescence; series mostly up to 38.4 µM. The method in brief: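 GLuc-SERCaMP-expressing SH-SY5Y cells, pretreated 16 h with compound, are challenged with thapsigargin to empty ER calcium stores; after 4 h, coelenterazine is added directly to the medium and luminescence is imaged.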

Assay [14] addresses Cytochrome P450 2C9 (Homo sapiens) (UniProt P11712). As to the kind of experiment: qHTS Assay for Inhibitors and Substrates of Cytochrome P450 2C9 (AID 883). Also: % is scaled to controls: 0 for no effect and ±100 for the full control effect; nearly all actives have a fitted effect of over 60% in size. The note with it: recombinant CYP2C9, luciferin-H luminescence, 60 min; series mostly up to 57.1 µM. The method in brief: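 Turnover of Luciferin-H (100uM, KM) by 10nM human CYP2C9 was measured over 60 min at 37C with NADPH regeneration; inhibitors and some substrates reduce luminescence. Data normalized to sulphaphenazole 57uM.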

The target in assay [15] is Cytochrome P450 3A4 (Homo sapiens) (UniProt P08684). As to the kind of experiment: qHTS Assay for Activators of Cytochrome P450 3A4 (AID 885). Also: nearly all actives have a fitted effect of over 65% in size. The note with it: recombinant CYP3A4, Luciferin-PPXE luminescence, 60 min; series mostly up to 57.1 µM. A digest of the protocol:
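Quantitative HTS format: compounds preincubated with 20nM human CYP3A4 and Luciferin-PPXE substrate at KM, reaction started by NADPH regeneration, stopped after 60 min, luciferase luminescence read 20 min later.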

A number with no mark means an inactive call. Records with an inconclusive call do not appear. Calls of active or inactive are those of the source. Unless noted, calls follow the shape of the dose curve; as a rule, active = well fitted curve in the direction sought with a large enough effect; inconclusive = small, poorly fitted or top-dose-only effect, or another doubt; inactive = no such curve, though single readings can be large; an effect the other way counts as inactive or inconclusive. Bounds are passed on as bounds.

Sequence of Ubiquitin carboxyl-terminal hydrolase 1 (Homo sapiens) (O94782 whole entry, looked up): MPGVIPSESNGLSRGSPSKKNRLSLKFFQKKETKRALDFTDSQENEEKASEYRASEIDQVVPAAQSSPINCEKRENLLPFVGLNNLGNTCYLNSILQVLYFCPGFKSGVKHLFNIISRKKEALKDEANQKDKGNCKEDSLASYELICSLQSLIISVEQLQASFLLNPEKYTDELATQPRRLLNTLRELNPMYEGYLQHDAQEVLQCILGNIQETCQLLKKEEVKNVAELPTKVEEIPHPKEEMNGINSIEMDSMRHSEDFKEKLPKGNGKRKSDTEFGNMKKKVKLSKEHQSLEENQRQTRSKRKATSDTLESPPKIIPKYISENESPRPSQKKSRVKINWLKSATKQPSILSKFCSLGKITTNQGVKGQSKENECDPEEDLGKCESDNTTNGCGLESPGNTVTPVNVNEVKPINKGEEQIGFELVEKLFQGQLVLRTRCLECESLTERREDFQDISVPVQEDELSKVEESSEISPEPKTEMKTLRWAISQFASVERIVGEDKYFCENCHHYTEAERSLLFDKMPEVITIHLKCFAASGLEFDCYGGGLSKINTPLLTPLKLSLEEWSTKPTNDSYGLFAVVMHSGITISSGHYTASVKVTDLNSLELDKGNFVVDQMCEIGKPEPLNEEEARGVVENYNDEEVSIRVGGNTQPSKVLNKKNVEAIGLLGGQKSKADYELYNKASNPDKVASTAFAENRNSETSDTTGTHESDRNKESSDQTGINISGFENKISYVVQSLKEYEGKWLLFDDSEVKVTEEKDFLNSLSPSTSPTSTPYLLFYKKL
Sequence of Glucocorticoid receptor (Homo sapiens) (P04150 whole entry, looked up): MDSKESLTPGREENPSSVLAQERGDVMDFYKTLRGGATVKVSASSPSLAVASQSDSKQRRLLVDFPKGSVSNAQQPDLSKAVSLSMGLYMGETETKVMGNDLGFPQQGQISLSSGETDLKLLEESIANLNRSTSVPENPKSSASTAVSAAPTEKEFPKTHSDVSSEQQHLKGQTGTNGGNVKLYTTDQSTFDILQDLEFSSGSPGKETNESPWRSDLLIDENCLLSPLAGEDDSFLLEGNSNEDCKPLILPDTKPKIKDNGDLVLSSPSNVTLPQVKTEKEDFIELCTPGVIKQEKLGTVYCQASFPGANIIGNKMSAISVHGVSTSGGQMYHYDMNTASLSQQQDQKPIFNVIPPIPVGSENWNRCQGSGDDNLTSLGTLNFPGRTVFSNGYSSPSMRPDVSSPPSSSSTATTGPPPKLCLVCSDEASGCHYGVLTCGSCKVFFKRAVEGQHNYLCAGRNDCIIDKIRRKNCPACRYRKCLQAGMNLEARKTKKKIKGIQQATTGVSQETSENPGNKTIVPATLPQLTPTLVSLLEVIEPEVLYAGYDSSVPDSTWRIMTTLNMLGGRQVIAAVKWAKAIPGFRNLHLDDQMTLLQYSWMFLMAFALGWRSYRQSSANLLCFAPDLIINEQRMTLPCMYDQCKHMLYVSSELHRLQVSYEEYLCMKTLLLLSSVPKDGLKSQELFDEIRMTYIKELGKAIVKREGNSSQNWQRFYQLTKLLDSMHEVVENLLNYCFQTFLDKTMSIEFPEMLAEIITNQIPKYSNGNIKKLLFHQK
Sequence of 3',5'-cyclic-AMP phosphodiesterase 4B (Homo sapiens) (Q07343 whole entry, looked up): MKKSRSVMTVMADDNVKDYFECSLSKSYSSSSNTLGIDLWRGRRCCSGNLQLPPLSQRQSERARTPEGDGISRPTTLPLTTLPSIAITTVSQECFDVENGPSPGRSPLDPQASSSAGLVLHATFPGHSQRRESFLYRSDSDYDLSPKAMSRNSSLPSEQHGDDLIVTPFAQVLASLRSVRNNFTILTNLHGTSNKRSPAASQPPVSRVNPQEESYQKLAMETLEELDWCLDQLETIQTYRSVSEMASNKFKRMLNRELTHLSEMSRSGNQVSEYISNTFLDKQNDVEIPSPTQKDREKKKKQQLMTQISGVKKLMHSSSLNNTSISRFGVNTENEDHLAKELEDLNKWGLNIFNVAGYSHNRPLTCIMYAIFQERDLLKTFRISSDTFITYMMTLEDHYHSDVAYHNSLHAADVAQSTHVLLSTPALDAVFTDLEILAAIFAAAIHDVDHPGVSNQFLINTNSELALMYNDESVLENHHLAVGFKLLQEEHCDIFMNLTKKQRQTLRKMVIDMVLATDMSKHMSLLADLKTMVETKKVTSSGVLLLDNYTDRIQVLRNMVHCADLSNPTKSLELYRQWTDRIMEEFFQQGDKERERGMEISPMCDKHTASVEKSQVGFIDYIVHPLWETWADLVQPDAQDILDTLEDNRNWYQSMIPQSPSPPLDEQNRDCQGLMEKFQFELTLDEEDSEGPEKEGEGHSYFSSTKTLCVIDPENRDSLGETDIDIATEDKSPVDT
Sequence of Dual specificity protein kinase CLK4 (Homo sapiens) (Q9HAZ1 whole entry, looked up): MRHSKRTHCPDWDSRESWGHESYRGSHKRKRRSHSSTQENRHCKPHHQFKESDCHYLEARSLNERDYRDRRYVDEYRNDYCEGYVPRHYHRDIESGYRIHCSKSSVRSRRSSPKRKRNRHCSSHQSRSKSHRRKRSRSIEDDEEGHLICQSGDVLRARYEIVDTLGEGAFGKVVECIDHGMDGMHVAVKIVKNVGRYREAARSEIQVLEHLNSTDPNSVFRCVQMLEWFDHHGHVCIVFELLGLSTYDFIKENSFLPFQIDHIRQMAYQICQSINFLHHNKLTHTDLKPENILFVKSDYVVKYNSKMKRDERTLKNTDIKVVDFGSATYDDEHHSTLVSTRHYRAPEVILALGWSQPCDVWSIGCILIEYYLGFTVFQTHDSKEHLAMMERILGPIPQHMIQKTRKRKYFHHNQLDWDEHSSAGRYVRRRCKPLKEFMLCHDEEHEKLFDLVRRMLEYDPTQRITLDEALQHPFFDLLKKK
Sequence of Lysosomal acid glucosylceramidase (Homo sapiens) (P04062 whole entry, looked up): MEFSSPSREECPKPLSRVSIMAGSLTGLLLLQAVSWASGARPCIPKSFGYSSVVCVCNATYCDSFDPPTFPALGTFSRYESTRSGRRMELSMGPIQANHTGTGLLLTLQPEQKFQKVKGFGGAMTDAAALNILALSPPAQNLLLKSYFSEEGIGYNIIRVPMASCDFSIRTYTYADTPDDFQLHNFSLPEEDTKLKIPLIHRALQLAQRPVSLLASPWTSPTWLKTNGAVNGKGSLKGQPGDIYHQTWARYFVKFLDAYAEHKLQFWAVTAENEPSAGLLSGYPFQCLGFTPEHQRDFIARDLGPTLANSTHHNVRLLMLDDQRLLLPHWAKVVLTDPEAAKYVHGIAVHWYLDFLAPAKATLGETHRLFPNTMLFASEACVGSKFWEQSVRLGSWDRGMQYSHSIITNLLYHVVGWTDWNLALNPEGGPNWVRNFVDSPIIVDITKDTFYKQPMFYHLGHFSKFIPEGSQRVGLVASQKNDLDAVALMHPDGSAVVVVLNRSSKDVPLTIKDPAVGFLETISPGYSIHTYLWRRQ
Sequence of Cytochrome P450 2C9 (Homo sapiens) (P11712 whole entry, looked up): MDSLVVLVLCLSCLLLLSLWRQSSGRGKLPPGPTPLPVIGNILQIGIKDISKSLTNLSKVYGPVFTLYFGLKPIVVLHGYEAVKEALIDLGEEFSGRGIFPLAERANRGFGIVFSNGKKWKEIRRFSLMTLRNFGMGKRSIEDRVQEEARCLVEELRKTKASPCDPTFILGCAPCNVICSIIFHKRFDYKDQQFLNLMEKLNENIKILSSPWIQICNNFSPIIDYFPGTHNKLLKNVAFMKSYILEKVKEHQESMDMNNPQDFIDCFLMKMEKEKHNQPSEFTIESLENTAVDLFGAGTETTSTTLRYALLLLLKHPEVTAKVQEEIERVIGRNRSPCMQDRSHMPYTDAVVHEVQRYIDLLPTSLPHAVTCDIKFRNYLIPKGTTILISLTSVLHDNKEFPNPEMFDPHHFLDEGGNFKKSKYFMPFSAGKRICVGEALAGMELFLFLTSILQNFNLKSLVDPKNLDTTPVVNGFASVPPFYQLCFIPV
Sequence of Cytochrome P450 3A4 (Homo sapiens) (P08684 whole entry, looked up): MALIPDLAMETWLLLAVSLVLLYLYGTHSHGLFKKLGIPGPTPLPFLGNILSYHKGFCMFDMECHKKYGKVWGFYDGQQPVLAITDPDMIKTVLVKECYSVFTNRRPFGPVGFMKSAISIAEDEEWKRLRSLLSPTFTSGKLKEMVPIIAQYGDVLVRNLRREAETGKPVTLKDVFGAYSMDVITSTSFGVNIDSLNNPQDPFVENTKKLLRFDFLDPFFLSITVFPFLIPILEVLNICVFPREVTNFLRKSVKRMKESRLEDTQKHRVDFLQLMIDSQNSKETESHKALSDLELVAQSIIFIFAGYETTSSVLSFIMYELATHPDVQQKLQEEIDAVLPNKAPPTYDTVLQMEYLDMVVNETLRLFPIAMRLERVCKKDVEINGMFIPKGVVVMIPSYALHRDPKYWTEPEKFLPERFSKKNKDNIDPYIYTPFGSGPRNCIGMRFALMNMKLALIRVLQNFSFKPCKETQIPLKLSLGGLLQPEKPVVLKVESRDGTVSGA

For `COc1ccc2[nH]cc(CCNc3cc(-c4ccccc4Cl)ncn3)c2c1`, the Potency in assay [1] is above 11.4 µM; in assay [5], above 46 µM; in assay [6], above 46 µM; in assay [9] it was 12.6 µM (active); in assay [10], 12.6 µM (active); in assay [11], 12.6 µM (active). For the same molecule, the Potency in assay [12] is 20 µM (active). Moreover, the results for the activity change, negative = inhibition in [2] and in assay [3] were 0.747% and 9.26%, respectively. The activity, negative = inhibition in assay [4] is -11.7%. Besides, the Potency result in assay [7] and in assay [8] was “inactive” in each case. Further, in [13], the outcome was inactive.

As for `N#Cc1cccc(-c2nc3cnc(N4CCOCC4)nc3n(Cc3ccc(F)cc3)c2=O)c1`, the Potency in assay [1] is above 11.4 µM; in [5] it was above 9.22 µM; in assay [6] it was above 46 µM. For the same molecule, the results for the activity change, negative = inhibition in [2] and in assay [3] were -7.31% and 27.2%, respectively. In assay [4], the activity, negative = inhibition is 13.2%. The Potency entry in assay [7], in [8], in assay [14], in [9], in [10] and in assay [11] was “inactive” throughout. Also, the Potency result in assay [12] was “inactive”. Moreover, the result in assay [13] was inactive.

For `COc1ccc(-n2c(=O)c(-c3ccc(F)c(F)c3)nc3cncnc32)cc1`, the Potency in assay [1] was above 11.4 µM; in [5], above 9.22 µM; in assay [6] it was above 46 µM. Besides, the results for the activity change, negative = inhibition in assay [2] and in assay [3] were -1.43% and 1.94%, respectively. Besides, the activity, negative = inhibition in assay [4] is -16.2%. Besides, the Potency entry in [7], in assay [8], in assay [15], in [9], in [10] and in assay [11] was “inactive” each time. In [12], the Potency entry was “inactive”. For the same molecule, the result in assay [13] was inactive.

On to `N#Cc1cccc(-c2ccc3ncnc(NC4CCNCC4)c3c2)c1`, for which the Potency in assay [1] is above 11.4 µM; in assay [5], above 46 µM; in assay [6], above 46 µM; in assay [9] it was 12.6 µM (active); in assay [10], 14.1 µM (active); in [11], 14.1 µM (active). Moreover, the activity change, negative = inhibition in assay [2] is -6.77%; in assay [3] it was 3.08%. In assay [4], the activity, negative = inhibition is -3.89%. Further, the Potency result in [7], in [8] and in [12] was “inactive” throughout. Moreover, in assay [13], the outcome was inactive.

Consider `COc1ccc2[nH]cc(CCNc3ccnc(-c4cccc(C#N)c4)n3)c2c1`, for which the Potency was above 11.4 µM in assay [1]; above 46 µM in assay [5]; above 46 µM in assay [6]; 12.6 µM (active) in assay [9]; 12.6 µM (active) in assay [10]; 8.91 µM (active) in [11]. The activity change, negative = inhibition in assay [2] is -12.9%; in [3], 23.2%. Also, in assay [4], the activity, negative = inhibition was -8.5%. Further, the Potency entry in [7], in assay [8] and in [12] was “inactive” in each case. In addition, the result in assay [13] was inactive.

With `Cc1ccccc1-c1cc(N2CCNCC2)ncn1`, the Potency was above 11.4 µM in [1], above 46 µM in [5] and above 46 µM in [6]. The activity change, negative = inhibition is 8.27% in assay [2] and 15.7% in [3]. In addition, the activity, negative = inhibition in assay [4] was 8.55%. The Potency entry in assay [7], in assay [8], in assay [9], in assay [10], in assay [11] and in [12] was “inactive” throughout. In addition, the outcome in [13] was inactive.
